“And” between values parts separate entries of the source, which are not always exact repeats. Equal values may be shown once. The whole screen tested about 5,500 compounds, of which about 2,000 (36%) were called active. Inconclusive results (about 18%) are left out. Cut-off read from the data, not from the text of the source: active = normalized growth mostly below about 0.91 (no sharp cut-off); inconclusive = no clear call, values can overlap the other calls; inactive = mostly above about 0.92. This is one part of the list.
Assay: chemical genetic growth profiling, strain panel (AID 1159580);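 note: tested at 20 µM; growth read once vehicle control cultures reached saturation at 30 °C; 1 = growth at the plate median or of vehicle wells; lower values mean less growth of the strain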
Details: S. cerevisiae deletion strains, growth OD

Measured: normalized growth

CC1(C)CC2C1CC[C@]1(CBr)CCC3C(CC(=O)O)C(=O)O[C@@]32C1 (stereo partly specified)
inactive: locus YAL021C, strain ccr4, active compounds read low 0.992 | locus YAL026C, strain drs2, active compounds read low 1.02 | locus YAL030W, strain snc1, active compounds read low 1.01 | locus YBL061C, strain skt5, active compounds read low 1.01 | locus YBR009C, strain hhf1, active compounds read low 1.03 | locus YBR021W, strain FUR4, active compounds read low 1.01 | locus YBR023C, strain chs3, active compounds read low 1.01 | locus YBR171W, strain sec66, active compounds read low 1.01 | locus YBR229C, strain ROT2, active compounds read low 0.958 | locus YBR231C, strain swc5, active compounds read low 1.01 | locus YBR279W, strain paf1, active compounds read low 1.01 | locus YCL011C, strain gbp2, active compounds read low 1.01 | locus YCL016C, strain dcc1, active compounds read low 1.01 | locus YCL029C, strain bik1, active compounds read low 0.985 | locus YCL061C, strain MRC1, active compounds read low 1.01 | locus YCL069W, strain vba3, active compounds read low 1.01 | locus YCR088W, strain abp1, active compounds read low 1.01 | locus YDL005C, strain med2, active compounds read low 1 | locus YDL035C, strain GPR1, active compounds read low 0.984 | locus YDL040C, strain nat1, active compounds read low 1.01 | locus YDL074C, strain BRE1, active compounds read low 1 | locus YDL101C, strain DUN1, active compounds read low 1 | locus YDL134C, strain PPH21, active compounds read low 1.05 | locus YDL185W, strain tfp1, active compounds read low 0.971 | locus YDL192W, strain arf1, active compounds read low 0.976 | locus YDR001C, strain nth1, active compounds read low 1.01 | locus YDR069C, strain doa4, active compounds read low 1.02 | locus YDR101C, strain arx1, active compounds read low 0.98 | locus YDR137W, strain rgp1, active compounds read low 0.997 | locus YDR150W, strain NUM1, active compounds read low 1 | locus YDR159W, strain sac3, active compounds read low 1.03 | locus YDR162C, strain NBP2, active compounds read low 0.976 | locus YDR195W, strain ref2 1 | locus YDR297W, strain sur2, active compounds read low 1.01 | locus YDR318W, strain mcm21, active compounds read low 0.989 | locus YDR334W, strain swr1, active compounds read low 1.01 | locus YDR335W, strain msn5, active compounds read low 1.02 | locus YDR388W, active compounds read low 1 | locus YDR392W, strain spt3, active compounds read low 0.968 | locus YDR502C, strain sam2, active compounds read low 1.03 | locus YEL003W, strain gim4, active compounds read low 1.02 | locus YEL037C, strain rad23, active compounds read low 1.01 | locus YEL061C, strain CIN8 (second series), active compounds read low 1.01 | locus YEL061C, strain CIN8, active compounds read low 0.978 | locus YER015W, strain faa2, active compounds read low 1 | locus YER016W, strain bim1, active compounds read low 1.02 | locus YER110C, active compounds read low 0.984 | locus YER111C, strain swi4, active compounds read low 1.01 | locus YER155C, strain BEM2 (second series), active compounds read low 1.04 | locus YER155C, strain BEM2, active compounds read low 0.986 | locus YER167W, strain BCK2, active compounds read low 0.993 | locus YFR010W, strain ubp6, active compounds read low 1.01 | locus YGL078C, strain dbp3, active compounds read low 1.04 | locus YGL086W, strain mad1, active compounds read low 1 | locus YGL167C, strain pmr1, active compounds read low 1.01 | locus YGL173C, strain kem1, active compounds read low 1.01 | locus YGL227W, strain vid30, active compounds read low 1.02 | locus YGL240W, strain doc1, active compounds read low 1.03 | locus YGL248W, strain PDE1, active compounds read low 1.03 | locus YGL253W, strain hxk2, active compounds read low 1.01 | locus YGR135W, strain pre9, active compounds read low 1.09 | locus YGR229C, strain SMI1, active compounds read low 0.965 | locus YGR252W, strain gcn5, active compounds read low 1.08 | locus YHR013C, strain ard1, active compounds read low 1.01 | locus YHR027C, strain rpn1, active compounds read low 1.01 | locus YHR030C, strain SLT2, active compounds read low 0.983 | locus YHR079C, strain IRE1 (second series), active compounds read low 0.994 | locus YHR079C, strain IRE1, active compounds read low 1.02 | locus YHR094C, strain hxt1, active compounds read low 0.979 | locus YHR129C, strain ARP1, active compounds read low 0.995 | locus YHR142W, strain chs7, active compounds read low 0.998 | locus YHR200W, strain rpn10, active compounds read low 1 | locus YIL066C, strain RNR3, active compounds read low 0.98 | locus YIL073C, strain SPO22, active compounds read low 1.07 | locus YIL125W, strain kgd1, active compounds read low 0.984 | locus YIR030C, strain dcg1, active compounds read low 0.992 | locus YJL092W, strain hpr5, active compounds read low 1.01 | locus YJL095W, strain BCK1 (second series), active compounds read low 1.02 | locus YJL095W, strain BCK1, active compounds read low 1.07 and 0.997 | locus YJL115W, strain asf1, active compounds read low 1.02 | locus YJL129C, strain trk1, active compounds read low 0.997 | locus YJL134W, strain LCB3, active compounds read low 0.993 | locus YJL154C, strain vps35, active compounds read low 1 | locus YJL164C, strain tpk1, active compounds read low 1.03 | locus YJL166W, strain qcr8, active compounds read low 1 | locus YJL168C, strain set2, active compounds read low 1 | locus YJL187C, strain SWE1 (second series), active compounds read low 1.02 | locus YJL187C, strain SWE1, active compounds read low 1.02 | locus YJR066W, strain TOR1, active compounds read low 0.922 | locus YJR075W, strain HOC1, active compounds read low 1.02 | locus YKL009W, strain mrt4, active compounds read low 0.976 | locus YKL068W, active compounds read low 0.989 | locus YKL085W, strain MDH1 (second series), active compounds read low 0.995 | locus YKL085W, strain MDH1, active compounds read low 0.995 | locus YKL160W, strain elf1, active compounds read low 0.99 | locus YKL190W, strain CNB1, active compounds read low 0.994 | locus YKR001C, strain vps1, active compounds read low 0.993 | locus YKR026C, strain gcn3, active compounds read low 0.996 | locus YKR091W, strain srl3, active compounds read low 1.01 | locus YLL001W, strain dnm1, active compounds read low 1.03 | locus YLL026W, active compounds read low 1.02 | locus YLL041C, strain sdh2, active compounds read low 1.01 | locus YLR027C, strain aat2, active compounds read low 1.01 | locus YLR039C, strain RIC1, active compounds read low 1.07 | locus YLR058C, strain SHM2, active compounds read low 0.996 | locus YLR102C, strain apc9, active compounds read low 0.995 | locus YLR113W, strain HOG1, active compounds read low 1.03 | locus YLR221C, strain rsa3, active compounds read low 1.01 | locus YLR258W, strain gsy2, active compounds read low 1.03 | locus YLR262C, strain YPT6 (second series), active compounds read low 0.976 | locus YLR268W, strain sec22, active compounds read low 0.96 | locus YLR320W, strain mms22, active compounds read low 1.02 | locus YLR330W, strain CHS5, active compounds read low 0.992 | locus YLR342W, strain FKS1, active compounds read low 1.01 | locus YLR357W, strain rsc2, active compounds read low 1.04 | locus YLR370C, strain arc18, active compounds read low 1.01 | locus YLR371W, strain rom2, active compounds read low 1.01 | locus YLR384C, strain iki3, active compounds read low 1.01 | locus YLR418C, strain cdc73, active compounds read low 1.04 | locus YML016C, strain PPZ1, active compounds read low 0.997 | locus YML032C, strain rad52, active compounds read low 0.992 | locus YML120C, strain ndi1, active compounds read low 1.02 | locus YML124C, strain tub3, active compounds read low 0.992 | locus YMR058W, strain fet3, active compounds read low 1.02 | locus YMR078C, strain ctf18, active compounds read low 0.998 | locus YMR125W, strain sto1, active compounds read low 1 | locus YMR129W, active compounds read low 1.01 | locus YMR205C, strain PFK2, active compounds read low 1.02 | locus YMR223W, strain ubp8, active compounds read low 1.02 | locus YMR231W, strain pep5, active compounds read low 1 | locus YMR307W, strain GAS1, active compounds read low 1.06 | locus YNL067W, strain RPL9B, active compounds read low 1.03 | locus YNL071W, strain lat1, active compounds read low 1.01 | locus YNL128W, strain TEP1, active compounds read low 0.984 | locus YNL153C, strain GIM3, active compounds read low 1.03 | locus YNL183C, strain NPR1, active compounds read low 0.924 | locus YNL209W, strain ssb2, active compounds read low 1.01 | locus YNL233W, strain BNI4, active compounds read low 1.06 | locus YNL248C, strain rpa49, active compounds read low 1.01 | locus YNL250W, strain rad50, active compounds read low 0.973 | locus YNL271C, strain bni1, active compounds read low 0.987 | locus YNL298W, strain CLA4, active compounds read low 1 | locus YNL307C, strain MCK1, active compounds read low 1.04 | locus YNL322C, strain KRE1 (second series), active compounds read low 1.01 | locus YNL322C, strain KRE1, active compounds read low 0.988 | locus YNR049C, strain mso1, active compounds read low 1.02 | locus YNR052C, strain pop2, active compounds read low 1.04 | locus YOL006C, strain TOP1, active compounds read low 1.06 | locus YOL012C, strain htz1 1 | locus YOL147C, strain pex11, active compounds read low 0.99 | locus YOR001W, strain rrp6, active compounds read low 1.01 | locus YOR061W, strain CKA2, active compounds read low 0.972 | locus YOR069W, strain VPS5, active compounds read low 1.01 | locus YOR070C, strain gyp1, active compounds read low 1.03 | locus YOR080W, strain dia2, active compounds read low 1 | locus YOR083W, strain WHI5, active compounds read low 0.986 | locus YOR106W, strain vam3, active compounds read low 1.01 | locus YOR136W, strain idh2, active compounds read low 0.994 | locus YOR144C, strain elg1, active compounds read low 0.988 | locus YOR184W, strain ser1, active compounds read low 0.957 | locus YOR231W, strain MKK1, active compounds read low 1.01 | locus YOR265W, strain rbl2, active compounds read low 1.01 | locus YOR270C, strain vph1, active compounds read low 0.999 | locus YOR290C, strain snf2, active compounds read low 0.99 | locus YOR316C, strain cot1, active compounds read low 1 | locus YPL051W, strain arl3, active compounds read low 1 | locus YPL078C, strain atp4, active compounds read low 1.01 | locus YPL106C, strain sse1, active compounds read low 1.02 | locus YPL240C, strain hsp82, active compounds read low 1.01 | locus YPL241C, strain CIN2, active compounds read low 0.999 | locus YPL256C, strain CLN2, active compounds read low 0.972 | locus YPR119W, strain clb2, active compounds read low 0.993 | locus YPR141C, strain kar3, active compounds read low 0.991 | locus YPR163C, strain tif3, active compounds read low 0.994 | locus YPR167C, strain met16, active compounds read low 0.999 | strain wtn01, active compounds read low 0.984
